The list is not random: actives were taken first. Their share in the collection is about 2.4%.
SmPrx2 inh: blocks S. mansoni peroxiredoxin 2 enzymatic activity; S. mansoni Prx2 activity coupled to TGR/GSH (TGR is thioredoxin glutathione reductase), NADPH fluorescence loss, qHTS; 0.07% of 65,000 active; AID 448; Potency, µM
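Prx2 activity was followed as the loss of NADPH fluorescence (ex 365/em 450 nm), read every 30 sec for 8 min after H2O2 start. The enzyme mix (50 nM Prx2, 25 nM TGR, GSH, NADPH; pH 7.4 phosphate buffer) was incubated with compound for 15 min at room temperature first.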
AmpC nodet inh: AmpC beta-lactamase inhibition, detergent-free assay; AID 585; 1.8% of 71,000 active; Potency, µM (titrated, usually from 28.7 µM), for inactives: at the highest dose activity change, negative = inhibition; AmpC nitrocefin hydrolysis, absorbance 480 nm, no detergent; further: % of control where 0% means no effect
Target sequence (P00811 whole entry, looked up): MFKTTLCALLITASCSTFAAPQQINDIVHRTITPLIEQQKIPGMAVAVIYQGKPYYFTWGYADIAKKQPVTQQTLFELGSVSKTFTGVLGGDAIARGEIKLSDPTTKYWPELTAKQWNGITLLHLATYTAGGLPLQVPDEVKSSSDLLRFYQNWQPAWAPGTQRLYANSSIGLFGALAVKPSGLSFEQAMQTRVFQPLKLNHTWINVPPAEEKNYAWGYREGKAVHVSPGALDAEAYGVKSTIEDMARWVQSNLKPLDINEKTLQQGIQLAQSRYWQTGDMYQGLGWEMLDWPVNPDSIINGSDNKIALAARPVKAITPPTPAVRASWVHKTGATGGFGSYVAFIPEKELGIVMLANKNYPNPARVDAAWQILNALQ
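Enzyme, pH 7.0 phosphate. Compound titrations were pre-incubated with AmpC for 15 min at room temperature before nitrocefin (stock 800 uM) addition; product formation was recorded at 480 nm every 20 s for 4 min.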
Anthrax LT inh: blocks cellular internalization of anthrax lethal toxin. Cells, anthrax lethal toxin internalization, FRET ratio (460/530). Potency, µM (doses to about 40 µM), without a hit: at the top dose activity change, negative = inhibition, most hits filed as inhibitors. 0.67% of 70,000 active; further: on the % scale 0 is the no-effect control and ±100 the full control effect; nearly all actives have a fitted effect of over 50% in size
AmpC inh det: inhibitors of E. coli AmpC beta-lactamase with detergent; P00811; purified AmpC, nitrocefin hydrolysis with detergent; Potency, µM (doses to about 28.7 µM), without a hit: at the highest dose activity change, negative = inhibition; 0.09% of 71,000 active; AID 584; active means well fitted curve in the direction sought with a large enough effect; inconclusive means small, poorly fitted or top-dose-only effect; further: on the % scale 0 is the no-effect control and ±100 the full control effect
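E. coli AmpC (5.3 nM) in 20 mM phosphate pH 7.0 with 0.01% Triton X-100, preincubated 15 min RT with compound; nitrocefin (2 uL of 800 uM stock) hydrolysis followed by 480 nm absorbance every 20 s over 4 min.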
* = called active by the depositor; ? = inconclusive; . = no result shown; [ ] = another dose, or the depositor's remark. Unless noted, the call rests on the fitted dose curve. Potency means the concentration at half of the fitted maximal effect.

SMILES	SmPrx2 inh	AmpC nodet inh	Anthrax LT inh	AmpC inh det
O=C(CN1CCCCC1)Nc1ccc(S(=O)(=O)N2CCCCCC2)cc1	>57	1%	-4%	-7%
OC[C@@H]1O[C@@H](n2cnc3c(Nc4ccccc4)ncnc32)[C@@H](O)[C@H]1O	>57	-2%	?	-5%
CCc1ccc(Cn2nnc(C(=O)Nc3cccc(C)c3)c2N)cc1	>57	4µM*[single pt active]	-9%	10%
CCCN(c1ccc(C(C)C)cc1)S(=O)(=O)c1c(C)noc1C	>57	15%	-20%	-4%
CC(NC(=O)c1noc2c1CCCCC2)c1ccccc1 (stereo not drawn)	>57	4µM*[single pt active]	9%	11%
CCCOC(=O)C1C2C=CC3(CN(c4ccc(Cl)c(F)c4)C(=O)C13)O2 (stereo not drawn)	>57	?	-15%	13%
CCCN1C(=O)c2cc(C(=O)NCCc3cccc(C)c3)ccc2C1O (stereo not drawn)	>57	4µM*[single pt active]	?	17%
COc1ccc(CCN2C(=O)CCC2(C)C(=O)NCc2cccnc2)cc1OC (stereo not drawn)	>57	-3%	-2%	-2%
Clc1ccc(-n2nnnc2SCc2c(-c3ccccc3)nc3sccn23)cc1	>57	13µM*	-10%	-2%
COc1ccccc1NC(=O)c1nnn(CC(=O)Nc2ccccc2)c1N	>57	-22%	-4%	10%
Cc1cc(C(=O)CSc2nn(-c3ccccc3)c(=S)s2)c(C)n1Cc1ccco1	>57	13µM*	?	-1%
COc1ccc(-n2c(Cc3cc(=O)[nH]c(=O)[nH]3)nnc2SCC(=O)N2CCC(C)CC2)cc1	>57	4µM*[single pt active]	-5%	14%
CCOC(=O)N1CCN(c2c(N3CCc4ccccc43)c(=O)c2=O)CC1	.	4µM*[single pt active]	?	14%
CC(C)C1=C[C@@]23CC[C@@H]4[C@](C)(CCC[C@@]4(C)C(=O)O)[C@@H]2C[C@@H]1[C@@H](C(=O)O)[C@@H]3C(=O)O	>57	2%[5.75 µM]	-3%[8 µM]	-4%[5.75 µM]
CC[C@]1(O)C[C@H]2CN(CCc3c([nH]c4ccccc34)[C@](C(=O)OC)(c3cc4c(cc3OC)N(C)[C@@H]3[C@](O)(C(=O)OC)[C@H](OC(C)=O)[C@]5(CC)C=CCN6CC[C@]43[C@@H]65)C2)C1	>57	144%	?	-1%
CCOC(=O)N1CCN(C(=O)c2ccccc2-c2ccccc2)CC1	>57	43%	?	-2%
CN(CCNC(=O)c1cn(C)c2ccc(S(=O)(=O)N(C)C)cc2c1=O)CCc1ccccc1	>57	4µM*[single pt active]	-13%	14%
CC(C)CCNC(=O)Cn1c(NCCC(C)C)nc2c1c(=O)n(C)c(=O)n2C	>57	2.5µM*[single pt active]	-2%	14%
O=C(Cc1cc(=O)[nH]c(=O)[nH]1)NCC1CCCO1 (stereo not drawn)	>57	71%	4µM*	9%
Clc1ccc(OCc2nn3c(C4CCCCC4)nnc3s2)c(Cl)c1	>57	35%	2%	-1%
Oc1c(Cl)cc(Cl)cc1Sc1cc(Cl)cc(Cl)c1O	.	?	3.2µM*	6%
CCN(CC)S(=O)(=O)c1ccc(-c2nnc3sc4cccc(C)c4n23)cc1	>57	4µM*[single pt active]	?	14%
CN1c2cc3c(cc2N=C(c2ccc(C(=O)O)cc2)c2ccccc21)C(C)(C)CCC3(C)C	.	.	10µM*	.
CC(=O)N1CCN(c2ccc(NCc3ccc(C)s3)cc2)CC1	>57	4µM*[single pt active]	-7%	14%
C[C@@H]1O[C@@H](O[C@H]2C[C@@H](O)[C@]3(CO)[C@@H]4[C@@H](O)C[C@]5(C)[C@H](C6=CC(=O)OC6)CC[C@@]5(O)[C@H]4CC[C@@]3(O)C2)[C@H](O)[C@H](O)[C@@H]1O	>57	-9%	?	-4%
SMILES	SmPrx2 inh	AmpC nodet inh	Anthrax LT inh	AmpC inh det
COc1cccc(-c2cc(C(=O)Nc3ccc(OC)c(OC)c3)no2)c1	>57	32%	-13%	-5%
C[C@H]1[C@H](C)CC[C@@]2(C(=O)O)CC[C@]3(C)C(=CC[C@@H]4[C@@]5(C)CC[C@H](O)C(C)(C)[C@@H]5CC[C@@]43C)[C@@H]12	>57	1%	7.9µM*	-1%
CCC1=C(C[C@H]2NCCc3ccccc32)C[C@@H]2c3cc(OC)c(OC)cc3CCN2C1	>57	6%[5.75 µM]	?	-4%[5.75 µM]
O=C(O)[C@H]1C[C@H](C(=O)O)N1	>57	4%	?	0%
COc1ccccc1-n1c(SC)nc(O)cc1=O	>57	2.5µM*[single pt active]	-12%	11%
CC(C)(C)CC(C)(C)c1cc(O)c(O)c(CN2CCCCC2)c1	>57	-6%[5.75 µM]	-20%[8 µM]	-7%[5.75 µM]
Cc1ccc(Nc2nc(N3CCOCC3)c3ccccc3n2)cc1	>57	10%	-14%	0%
O=c1[nH]c2c(s1)C(c1ccccc1)C1C3CCC(C3)C1S2 (stereo not drawn)	>57	1.6µM*	?	9%
COc1cc2c(cc1OC)-c1c(O)c(OC)cc3c1[C@@H](C2)N(C)CC3	>57	19%	-36%	11%
COc1ccc(Nc2nc(N3CCCC3)nc3ccccc23)c(OC)c1	>57	54%	13µM*	-1%
COc1ccc(-c2nc(CS(=O)CC(=O)N3CCCC3)c(C)o2)cc1 (stereo not drawn)	>57	4µM*[single pt active]	15%	14%
CSc1ccc(C2C(C#N)=C(N)Oc3c2ccc(=O)c2c(C)oc(C)c32)cc1 (stereo not drawn)	>57	10µM*	-29%	-4%
CCCC[C@@H]1C[C@H]1[C@@H](NP(=O)(c1ccccc1)c1ccccc1)c1ccccc1OC	.	8%	13µM*	15%
CCN1CCN(C(=O)c2cc3c(-c4ccc(Cl)cc4)nn(C)c3s2)CC1	>57	155%	5%	9%
CCN(CC)CCCCn1c(-c2ccccc2)nc2c(Nc3ccccc3)nc(C)nc21	.	84%	16µM*	15%
O=C1CC(c2ccc(S(=O)(=O)NC3CC3)cc2)CN1 (stereo not drawn)	>57	4µM*[single pt active]	13%	15%
Nc1nc(-c2ccco2)nn1C(=O)CCc1ccccc1	>57	26%	9%	-7%
CCC(C)NC(=O)C1c2ccccc2C(=O)N1Cc1ccccc1OC (stereo not drawn)	>57	4%	9%	-3%
O=C(CCN1C(=O)C2C3C=CC(C3)C2C1=O)NCC1CCCO1 (stereo not drawn)	>57	-5%	-5%	-2%
Cn1nc(-c2ccc(Cl)cc2)c2cc(C(=O)N3CCN(c4ccccc4)CC3)sc21	>57	4µM*[single pt active]	?	13%
Oc1cc(CN2COc3ccccc32)c(O)cc1CNC1CCCCC1	>57	-4%[5.75 µM]	?	0%[5.75 µM]
Cc1ccc(C)c(-n2c(Cc3cc(=O)[nH]c(=O)[nH]3)nnc2SC(C)C)c1	>57	4µM*[single pt active]	-5%	13%
CSC(N)=NCCC[C@@H](N)C(=O)O	>57	-2%	?	0%
CCN(CC)CCNC(=O)c1cc2c(=O)n(C)c3ccccc3c2n1C	>57	?	?	9%
C[C@]12CC[C@@H]3[C@H](CCC4=CC(=O)CC[C@]43C)[C@]1(O)CC[C@@]2(O)C(=O)CO	>57	-3%[5.75 µM]	-4%[8 µM]	-1%[5.75 µM]
COc1ccccc1NC(=O)Cn1nnc(-c2ccccc2NC(=O)c2ccco2)n1	>57	-21%	-5%	4%
CCOC(=O)N1CCN(c2c(NCC3CCCO3)c(=O)c2=O)CC1 (stereo not drawn)	>57	4µM*[single pt active]	-6%	5%
Cc1cc(C(=O)NCCN2CCCCC2C)n(-c2ccccc2)n1 (stereo not drawn)	>57	-14%	-4%	5%

Compound activity deposited in PubChem by National Center for Advancing Translational Sciences (NCATS).
